Data from PubChem BioAssay (NCI).
The panel holds about 79,000 compounds, 15% with a hit somewhere; the sample as a whole holds those more often. Unmarked numbers belong to inactive results. Activity calls are given as the source filed them. Cut-off read from the data, not from the text of the source: active = growth inhibition above about 70%; inactive = the rest.

Columns and labels:
[1] = NCI Yeast Anticancer Drug Screen. Data for the rad50 strain (AID 155);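 note: 0% = growth of vehicle-only cultures of the same strain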; settings: S. cerevisiae rad50 strain growth inhibition, stronger effect = higher value
In short: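 Yeast carrying a defined DNA repair defect were exposed to test compounds, and growth was compared with vehicle-treated controls to give percent inhibition.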

[2] = NCI Yeast Anticancer Drug Screen. Data for the mec2-1 strain (AID 157); settings: S. cerevisiae mec2-1 strain, stronger effect = higher value
In short: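 Each compound was tested on mec2-1 yeast, a strain altered in DNA damage repair or cell cycle control. Growth inhibition is reported relative to vehicle.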

[3] = NCI Yeast Anticancer Drug Screen. Data for the sgs1 mgt1 strain (AID 161);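 note: 0% = growth of cultures given vehicle only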; settings: S. cerevisiae sgs1 mgt1 strain, stronger effect = higher value
In short: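 Genetically altered yeast, compound exposure, growth inhibition relative to vehicle.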

[4] = NCI Yeast Anticancer Drug Screen. Data for the cln2 rad14 strain (AID 165);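 note: 0% = growth equal to vehicle treated cultures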; settings: S. cerevisiae cln2 rad14 strain, stronger effect = higher value
In short: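 Test compounds were added to cln2 rad14 yeast cultures; inhibition of growth was then determined by comparison with vehicle treatment.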

[5] = NCI Yeast Anticancer Drug Screen. Data for the bub3 strain (AID 167); settings: S. cerevisiae bub3 mutant strain, stronger effect = higher value
In short: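 Compounds were applied to a genetically altered yeast strain carrying a cell-cycle control defect. Growth inhibition was scored against vehicle-treated controls.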

[6] = NCI Yeast Anticancer Drug Screen. Data for the mlh1 rad18 strain (AID 175); settings: S. cerevisiae mlh1 rad18 strain growth inhibition, stronger effect = higher value
In short: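 Inhibition values reflect reduced growth of mutant yeast versus vehicle-treated controls following compound exposure; the mutations affect DNA damage repair.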

[7] = at 5.0 µM (retest, dose inferred, filed as 0.5)
[8] = at 50.0 µM (retest, dose inferred, filed as 5.0)

SMILES	growth inhibition [1, 7]	growth inhibition [1, 8]	growth inhibition ([1]; at 50.0 µM)	growth inhibition [2, 7]	growth inhibition [2, 8]	growth inhibition ([2]; at 50.0 µM)	growth inhibition [3, 7]	growth inhibition [3, 8]	growth inhibition ([3]; at 50.0 µM)	growth inhibition [4, 7]	growth inhibition [4, 8]	growth inhibition ([4]; at 50.0 µM)	growth inhibition [5, 7]	growth inhibition [5, 8]	growth inhibition ([5]; at 50.0 µM)	growth inhibition [6, 7]	growth inhibition [6, 8]	growth inhibition ([6]; at 50.0 µM)
O=C(O)c1c(Br)c(Br)c(Br)c(Br)c1-c1c2ccc(=O)cc-2oc2cc(O)ccc12	94% (active)	93% (active)	84.1% (active)	95% (active)	96% (active)	88.7% (active)	87% (active)	96% (active)	87.1% (active)	88% (active)	95% (active)	87.8% (active)	91% (active)	95% (active)	85.8% (active)	94% (active)	92% (active)	83.5% (active)
COc1ccc(N=Nc2ccc3oc(=O)c(C(=O)Nc4ccc(OC)cc4)cc3c2)cc1	24%	97% (active)	94.8% (active)	14%	97% (active)	95.3% (active)	14%	98% (active)	95.5% (active)	26%	94% (active)	94.3% (active)	-25%	92% (active)	95.3% (active)	36%	97% (active)	95.1% (active)
ClC1=C(Cl)C(Cl)=C(Cl)C1	6%	93% (active)	88.2% (active)	7%	97% (active)	51.4%	10%	93% (active)	48.5%	5%	85% (active)	3.55%	4%	96% (active)	79.9% (active)	0%	96% (active)	91.5% (active)
CCN(CC)CCNc1ccc(C)c2sc3c(OC)cccc3c(=O)c12	1%	22%	74.6% (active)	-1%	4%	9.75%	-3%	22%	25.6%	-2%	8%	-2.4%	-1%	11%	23.4%	-5%	36%	11.8%
O=C(C[N+]12CN3CN(CN(C3)C1)C2)c1ccc(Cl)cc1Cl	-2%	-4%	99.3% (active)	9%	5%	99.5% (active)	-20%	-4%	99.4% (active)	-1%	-6%	99.2% (active)	0%	-2%	99.3% (active)	-12%	-26%	99.4% (active)
Cc1cc(N)cc(C)c1-c1c(N)cc(Br)cc1Br	-1%	-10%	98.1% (active)	-3%	-6%	97.5% (active)	-4%	-9%	98.3% (active)	1%	-10%	96.6% (active)	-7%	-13%	98.1% (active)	-2%	-9%	97.9% (active)
CN(C)C1CCC2C(=C1OC(=O)c1ccccc1)C=Cc1ccccc12 (stereo not given)	-1%	11%	25%	2%	16%	13.4%	13%	38%	31.9%	4%	7%	-1.4%	0%	12%	22.9%	21%	53%	67.5%
O=C1CSc2ccccc2-n2cccc21	5%	6%	9.55%	11%	8%	3.35%	6%	-4%	61.5%	32%	30%	-1.1%	77% (active)	77% (active)	-11.2%	5%	15%	1.95%
CCCCCCCCCCCCCCCC(=O)N1CC[N+](C)(CC2=CC3(Cl)C(Cl)=C(Cl)C2(Cl)C3(Cl)Cl)CC1 (stereo not given)	99% (active)	99% (active)	98.8% (active)	99% (active)	99% (active)	99.2% (active)	98% (active)	99% (active)	99.2% (active)	96% (active)	98% (active)	98.5% (active)	99% (active)	99% (active)	98.8% (active)	99% (active)	99% (active)	98.7% (active)
CC(C)OC(=O)CCCCCC1CCCCC1	6%	9%	0.95%	-2%	2%	13.5%	3%	11%	1.4%	10%	6%	31.7%	8%	3%	-0.25%	4%	7%	8.8%
COc1cc2c(cc1OC)-c1nc(N)sc1CC2	2%	-4%	86.8% (active)	-2%	-1%	85.5% (active)	2%	-23%	81.8% (active)	-4%	4%	85.7% (active)	-2%	-4%	85.8% (active)	-1%	7%	88.3% (active)
N#Cc1ccc(Cl)cc1[N+](=O)[O-]	31%	97% (active)	90.3% (active)	15%	98% (active)	92% (active)	36%	96% (active)	90.8% (active)	38%	96% (active)	91% (active)	52%	97% (active)	90.2% (active)	42%	96% (active)	90.4% (active)
CN(C)C[N+](C)(C)Cc1ccc(C[N+](C)(C)C[N+](C)(C)Cc2ccc(CCl)cc2)cc1	0%	-2%	83% (active)	-36%	-1%	20.4%	-2%	-1%	69.5%	0%	-1%	45%	-8%	-1%	66.2%	-2%	-1%	52.5%
O=C1C=CC(=O)N1c1ccc(Br)c(Cl)c1	101% (active)	100% (active)	68.7%	100% (active)	100% (active)	87.8% (active)	21%	100% (active)	80.3% (active)	46%	100% (active)	24.2%	37%	100% (active)	66.6%	100% (active)	100% (active)	63.7%
O=C1c2ccccc2CC(Br)c2ccccc21 (stereo not given)	-2%	97% (active)	97.2% (active)	-4%	94% (active)	27.4%	3%	94% (active)	81.8% (active)	-77%	80% (active)	1.7%	-10%	-3%	42.5%	1%	98% (active)	97.7% (active)
O=C1OC(C2OC(=O)C(=O)C2C(=O)c2ccc(Cl)c(Cl)c2)C(C(=O)c2ccc(Cl)c(Cl)c2)C1=O (stereo not given)	7%	97% (active)	94.5% (active)	10%	93% (active)	63.8%	14%	97% (active)	74.3% (active)	4%	84% (active)	34.5%	-34%	92% (active)	55.2%	12%	98% (active)	96.2% (active)
Cn1c(=O)c2c(ncn2-c2ccncc2)n(C)c1=O	-5%	0%	11.4%	-4%	-5%	-3.9%	-3%	-7%	15.9%	-3%	31%	73.8% (active)	-9%	-8%	-5.35%	-5%	-2%	4.8%
CN(C)CCCN1c2cc(Cl)ccc2Sc2ccc3ccccc3c21	3%	98% (active)	99.3% (active)	3%	99% (active)	99.3% (active)	3%	99% (active)	99.2% (active)	2%	96% (active)	98.6% (active)	5%	96% (active)	99.5% (active)	28%	98% (active)	99.3% (active)
CC(/C=C/c1ccc(Cl)c(Cl)c1)=N\NC(N)=S	37%	69%	61.2%	31%	73% (active)	53.5%	48%	76% (active)	82.9% (active)	39%	41%	77.2% (active)	29%	82% (active)	64.4%	61%	81% (active)	80% (active)
OC(CCN1CCCCC1)(Cc1ccccc1)c1cccc(Cl)c1 (stereo not given)	8%	46%	58.1%	4%	40%	26.6%	28%	78% (active)	73.1% (active)	17%	52%	77.8% (active)	15%	62%	50.9%	17%	64%	60.3%
